In PubChem BioAssay AID720519 (National Center for Advancing Translational Sciences (NCATS), 2013):
Inconclusive results are not listed. Calls come from the whole dose curve; as a rule, active = well fitted activation curve with a large enough effect; inconclusive = small, poorly fitted or top-dose-only effect; inactive = flat fitted curve, though single readings scatter.

test: qHTS for Inhibitors of Cell Surface uPA Generation: Confirmatory Assay for Cherry-picked Compounds; settings: cell surface uPA activity generation, qHTS confirmation; series mostly up to 115 µM; inhibition: at the top concentration; note: 0% is about no effect
How it was run: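 RAW 264.7 cells at 4000/well, incubated overnight, then treated with compounds. After 24 h at 37 C, viability was read by ATPlite luminescence. An increase in signal indicates blocked uPA-dependent LF entry.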

inhibition, inactive:
COCCOc1ccc(C(F)(F)F)cc1NC(=O)COC(=O)Cc1c[nH]c2ccccc12 -0.701%
O=C(Nc1ccc(Cl)cc1)Nc1nnc(-c2ccncc2)s1 -3.24%
CCOc1ccc(CCNC(=O)Cc2ccc(NC3=NC4CS(=O)(=O)CC4S3)cc2)cc1OCC (centres undefined) 2.7%
O=C(O)C(Nc1nc(C(F)(F)F)nc2ccccc12)c1ccccc1 (centres undefined) 0.904%
Cc1ccsc1/C=C(\C#N)C(=O)NC1CCS(=O)(=O)C1 (centres undefined) -1.74%
CC(C)C[C@H]1CN([C@@H](CC(C)C)CN2CCCC2CN2C(=S)NC[C@@H]2Cc2ccc(O)cc2)C(=S)N1CC1CCCCC1 (some centres undefined) -2.13%
CCOC(=O)N1CCN(c2c(NCCCN3CCCCCC3)c(=O)c2=O)CC1 -2.71%
CC(C)(C)n1ncc2c(=O)n(Cc3ccc(Cl)cc3)cnc21 -3.05%
CCN1CCN(Cc2ccc(NC(=O)c3cc(NC(=O)c4cncc(-c5cccs5)c4)cc(OC)c3)cc2C(F)(F)F)CC1 -2.1%
COC(C[C@H](O)[C@H](C)[C@@H](O)COCc1ccccc1)OC -2.54%
O=C(CN1CCCC1)Nc1cccc(Cl)c1Cl 1.68%
COc1ccc(NS(=O)(=O)c2cc(NS(=O)(=O)c3cc(C(=O)O)ccc3OC)ccc2C)cc1 -0.471%
COc1cc(C2/C(=C(\O)c3ccc4c(c3)CC(C)O4)C(=O)C(=O)N2CC2CCCO2)cc(OC)c1OC (centres undefined) -1.4%
COc1ccc(N2CC(C(=O)Nc3nnc(SCCC4OCCO4)s3)CC2=O)cc1 (centres undefined) -2.33%
N#Cc1ccccc1Sc1ccccc1C(=O)Nc1ccc(Br)cc1 -2.89%
COCc1c(C(=O)Nc2nc(C)cs2)oc2ccccc12 -3.41%
O=C(NC1CC1)C1CCCN(C(=O)NC2CCCCC2)C1 (centres undefined) -1.77%
O=C(Nc1cccc(C2=NCCN2)c1)Nc1cccc(C2=NCCN2)c1 -3.27%
CC1(C)CC2(CC(c3ccccc3)Oc3cc(O)ccc32)NC(=S)N1 (centres undefined) -1.51%
O=C(CSc1ccc([N+](=O)[O-])cn1)Nc1nccs1 -1.37%
C[C@]12CCC(O)CC1CCC1C2CC[C@]2(C)C(c3cc(C(F)(F)F)n[nH]3)CCC12 (some centres undefined) -3.84%
COc1cc(/C=N/NC(=O)Cc2csc(C)n2)ccc1OCC(C)C -0.993%
C=CCOC(=O)C1=C(C)NC(C)=C(C(=O)OCC=C)C1c1cn(-c2ccccc2)nc1-c1ccco1 2.24%
COCCNS(=O)(=O)c1cc(OC)c(C)cc1C 1.42%
Cc1ccc(NC2CCCN(C(=O)Cc3nonc3C)C2)cc1C (centres undefined) -0.6%
Cc1cc(C)cc(NC(=O)COC(=O)CCn2c(C)csc2=O)c1 -1.09%
Cc1ccccc1OCCC(=O)NNC(=O)c1ccccc1F -0.751%
Cc1ccc2cccc(OCCCOc3ccccc3CO)c2n1 2.51%
Cc1ccc(C(=O)NC(=S)Nc2ccc3[nH]c(=O)[nH]c3c2)c(C)c1 -1.36%
CCOC(=O)c1cc(-c2ccccc2C)n(CC2CC(c3ccc(OC)cc3)=NO2)n1 (centres undefined) -3.81%
COC(=O)Cc1c(C)c2ccc(OCC(=O)N3CCCC(C)C3)c(C)c2oc1=O (centres undefined) -2.44%
[N-]=[N+]=NC1C[C@H](n2ccc(=O)[nH]c2=O)O[C@@H]1CO (some centres undefined) -2.21%
C[C@@H](CSc1ccccc1)CN1CC[C@H](O)CCC1=O -0.766%
C#CCN1C=C(C(=O)OCC)C(C)NS1(=O)=O (centres undefined) 1.26%
OCCN(Cc1ccccc1)CC(O)COc1ccc2c(c1)OCO2 (centres undefined) 0.0346%
CCOC(=O)C(CC)n1cnc2c(nnn2-c2ccccc2)c1=O (centres undefined) 0.0418%
c1csc(CN2CCOCC2)c1 0.583%
O=C(Nc1ccc(S(=O)(=O)N2CCOCC2)cc1)c1cc(-c2ccccc2O)n[nH]1 -1.36%
CCOCc1nnc(NC(=O)C2CCN(C(=O)C3CC(=O)N(c4ccc(C)cc4)C3)CC2)s1 (centres undefined) -1.89%
